Compound activity deposited in PubChem BioAssay by The Scripps Research Institute Molecular Screening Center.
MITF inh = MITF inhibitors, primary screen, biochemical, AlphaScreen, human; 650,000 tested, 0.91% active; Microphthalmia-associated transcription factor (Homo sapiens), O75030; AlphaScreen MITF homodimerization, bead proximity signal; inhibition, % at 2.6 µM; in the data active = inhibition above about 50%;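 also: 0% = vehicle wells with protein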
FBW7 activator = FBW7 E3 ligase activators, primary screen, biochemical, AlphaScreen, human; AlphaScreen FBW7–phospho-cyclin E peptide binding, activator screen; normalized activity (activation), % at 26.1 µM; 650,000 tested, 0.13% active; AID 1259310, 2017; in the data active = normalized activity above about 1.9%;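 also: purified mutant Fbw7 with reduced substrate affinity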
TEAD-YAP inh = TEAD-YAP interaction inhibition, primary screen, TEAD-YAP interaction inhibitor project, luminescence, HEK-TIYL cells. TEAD-Gal4/YAP UAS-luciferase luminescence. inhibition, % at 9.12 µM. 640,000 tested, 1.4% active; in the data active = inhibition above about 32%;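 also: 0% = median of test compound wells and 100% = reference inhibitor wells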
GPR151 ag = activators of human GPR151, primary screen, cell-based, PathHunter beta-arrestin, luminescence | G-protein coupled receptor 151 (Homo sapiens), Q8TDV0 | PathHunter beta-arrestin GPR151 cells | activation, % at 11.2 µM | 650,000 tested, 1% active | AID 1508602, 2020; in the data active = activation above about 4.9%;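 also: 0% = median of compound wells and 100% = cells with positive control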
MITF confirm = MITF inhibitors, retest of hits, confirmation, biochemical, AlphaScreen, triplicate. shares compounds with MITF inh. AlphaScreen MITF homodimerization, biotin/His-MITF beads. inhibition, % at 2.6 µM. 4,700 tested, 16% active;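 active = inhibition above a cutoff derived from the DMSO control wells, cut at about 28% in these data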;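 also: 0% = MITF dimer wells with DMSO only; inhibitors lower the bead chemiluminescence by keeping MITF from dimerizing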
AlphaScreen DR = AlphaScreen optical interference compounds, dose response, counter-screen, biochemical, HTS. shares compounds with MITF inh. AlphaScreen optical interference counterscreen, cell-free. IC50, µM. 480 tested, 6% active. AID 1259373, 2018; call rule not given here
AlphaScreen intf2 = AlphaScreen optical interference compounds, counter-screen for MITF inhibitor project, biochemical, triplicate | shares compounds with MITF inh | LysRS AlphaScreen counterscreen, signal interference | inhibition, % at 2.6 µM | 4,700 tested, 7.6% active;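 active = inhibition above a cutoff derived from the DMSO control wells, cut at about 30% in these data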
GPR151 confirm = GPR151 activators, triplicate retest, confirmation, cell-based, PathHunter beta-arrestin, luminescence. 6,700 tested, under 10 active. AID 1508609, 2020. shares compounds with GPR151 ag. activation, % at 11.2 µM. GPR151 PathHunter beta-arrestin cells, 90 min; % of EA-reagent control over plate median;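 active = mean percent activation across replicates above the confirmation screen cutoff of 4.91%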
GPR119 ag = GPR119 activators in beta-arrestin cells, counter-screen for GPR151 activator project, cell-based, PathHunter beta-arrestin, luminescence, triplicate | shares compounds with GPR151 ag | 90 min; 0 = compound-well median, 100 = enzyme-acceptor control | activation, % at 11.2 µM | 6,700 tested, 0.3% active;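 active = mean percent activation in the counterscreen above 29.09%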;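 also: counterscreen on off-target GPR119 to flag nonselective hits from the GPR151 activator screen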
An asterisk follows results filed as active; · = no result shown; ! = not active in a repeat. Most compounds without a hit are left out; they make up all but 3.4% or so of the library.

SMILES	MITF inh	FBW7 activator	TEAD-YAP inh	GPR151 ag	MITF confirm	AlphaScreen intf2	others
C#CCOc1ccc2c(c1)c(C(=O)OCC)c(C)n2Cc1ccccc1	10	0	6	1	·	·
Cc1ccc2[nH]c(C)c(CCNCc3cccs3)c2c1	14	0	9	0	·	·
CCOC(=O)C1C2NC(=S)N(c3cccc(Cl)c3)C1(C)Oc1c(OC)cccc12 (stereo not drawn)	52*	0	3	-1	34*	15	AlphaScreen DR=>5.1
CN(C)CP(=O)(Nc1ccccc1)N(C)C (stereo not drawn)	2	0	7	2	·	·
O=C1/C(=C/c2cccnc2)N2CCC1CC2	2	0	-7	0	·	·
COc1cccc(N2CCN(Cc3ccc([N+](=O)[O-])cc3)CC2)c1	57*	0	9	-1	3	3
CSc1ccc(CN2CCN(Cc3ccc(F)cc3)CC2)cc1	78*	0	10	5.2*	3	0	GPR151 confirm=0;GPR119 ag=-5
C[C@H](N)[C@H](O)c1ccc(O)c(O)c1	84*	0	-2	5.7*!	·	·	GPR151 confirm=1;GPR119 ag=5
COC1=CC23CCCN2CCc2cc4c(cc2C3C1O)OCO4 (stereo not drawn)	18	0	-8	-2	·	·
COc1ccccc1N1CCN(Cc2ccccc2C#N)CC1	55*	0	0	1	3	6
O=[N+]([O-])/C=C/c1ccccc1OCc1cccc(F)c1	5	0	30	1	·	·
CCCCCCCC1C(C#N)=C(N)Oc2c1c(=O)oc1ccccc21 (stereo not drawn)	4	0	8	0	·	·
CC1(c2ccc3ccccc3c2)NC(=O)N(CC(=O)Nc2ccc(C#N)c(Cl)c2)C1=O (stereo not drawn)	9	0	1	0	·	·
CCc1ccc(CN2CCN(Cc3ccc(Cl)cc3)CC2)cc1	76*	0	4	0	11	18
CCN1CCN(Cc2ccccc2Br)CC1	-6	0	2	-1	·	·
Cc1nn(CC(=O)N2CCC3(CC2)OCCO3)c(=O)c2cc3sccc3n12	65*	0	-3	0	24	5
CCOc1cccc(CN2CCN(Cc3ccccc3)CC2)c1O	5	0	-4	0	·	·
CCOc1ccc(CN2CCN(Cc3ccccc3C)CC2)cc1	64*	0	4	0	9	5
CC(C)N1CCN(Cc2ccncc2)CC1	82*	0	-1	-1	3	12
Cc1nn(-c2ccccc2Cl)c2c1C(C(F)(F)F)(C(F)(F)F)C(C#N)=C(N)N2	-6	0	1	-1	·	·
C=CCNC(=O)c1cn(Cc2ccccc2)cc(C(=O)N(C)CCc2ccccc2)c1=O	18	0	-16	-1	·	·
CCN(CC)P(=S)(c1c(C)n(CC)c2cccc[n+]12)N(CC)CC	11	0	31	1	·	·
COc1ccc2c3c([nH]c2c1)C(C)=NCC3	27	0	24	0	·	·
CN(N=O)c1cc(O)ccc1O	78*	0	7	1	62*	-19	AlphaScreen DR=>6.5
O=[N+]([O-])/C=C/c1ccccc1OCc1ccc(F)cc1	13	1	-8	-1	·	·
SMILES	MITF inh	FBW7 activator	TEAD-YAP inh	GPR151 ag	MITF confirm	AlphaScreen intf2	others
COc1ccc(O)c(CN2CCN(Cc3ccccc3)CC2)c1	-1	0	4	-1	·	·
COc1ccc(CN2CCN(CCO)CC2)cc1OC	14	0	-1	0	·	·
O=C(Cc1ccccc1)N1CCN(Cc2cccnc2)CC1	69*	0	1	0	-1	-3
Cc1noc(C)c1CC(=O)N1CCCC(N2CCOCC2)C1 (stereo not drawn)	-1	0	2	1	·	·
CN1CCN(Cc2c(F)cccc2F)CC1	62*	0	2	1	-25	-2
Cc1cccc(CN2CCN(Cc3ccccc3[N+](=O)[O-])CC2)c1	64*	0	-4	4	13	-2
CN1CCN(c2ccc([N+](=O)[O-])c(NCCO)c2)CC1	-4	0	0	11*	·	·	GPR151 confirm=0;GPR119 ag=1
COC(C(=O)Nc1ccc(Br)cc1C(=O)c1ccccc1Cl)c1ccccc1 (stereo not drawn)	19	0	1	-2	·	·
CCOC(=O)C1=C(C)N(C)C2(C)CC1c1ccccc1O2 (stereo not drawn)	4	0	-7	1	·	·
O=C(COc1ccc(Cl)cc1)N1CCN(Cc2ccccc2F)CC1	60*	0	1	4	7	1
O=C(COc1ccccc1)N1CCN(Cc2ccccc2F)CC1	55*	0	-8	-1	7	8
COc1ccc(C(CN(C)C)C2(O)CCCCC2)cc1 (stereo not drawn)	4	0	4	8.7*!	·	·	GPR151 confirm=0;GPR119 ag=5
O=C(CSC(c1ccccc1)c1ccccc1)Nc1ccccc1	3	0	-6	0	·	·
COc1ccc(CCNCc2cc(OC)c(OC)c(OC)c2)cc1OC	41	0	13	-1	·	·
NC1=NC(c2cccnc2)n2c(nc3ccccc32)N1 (stereo not drawn)	-2	0	5	2	·	·
COc1cccc(CNC(=O)c2cn(Cc3ccccc3)c3cc(-c4cn[nH]c4)ccc23)c1	-3	0	0	2	·	·
COc1ccc(CN2CCN(Cc3ccccc3Cl)CC2)cc1	81*	0	3	-1	0	9
O=C1NC(=S)NC(=O)C1=Cc1ccc(I)o1	63*	-2	3	5.7*	·	·	GPR151 confirm=-1;GPR119 ag=-9
C=CCN1C(=O)/C(=C\c2cc(Cl)c(O)c(OC)c2)C(=O)NC1=S	-8	0	-2	1	·	·
